In PubChem BioAssay (EPA / NIEHS):
Calls of active or inactive are those of the source. Rule for the calls: active = hit-call score of the fitted dose curve at least 0.9, where 1 is the maximum; inactive = score below 0.9.

assay: ATG_NFI_CIS: Attagene CIS-FACTORIAL HepG2 Assay for human Nuclear Factor I (NFI) (AID 2282989); details: HepG2 cis-regulatory reporter, NFI response element transcription; actives raise or lower the signal
Description: ATG_CIS is a cell-based, multiplexed-readout assay that uses HepG2, a human liver cell line, with measurements taken at 24 hours after chemical dosing in a 24-well plate.ATG_NFI_CIS is one of 52 assay component(s) measured or calculated from the ATG_CIS assay. It is designed to make measurements of mRNA induction, a form of inducible reporter, as detected with fluorescence intensity signals by Reverse transcription polymerase chain reaction (RT-PCR) and Capillary electrophoresis technology.Data from the assay component ATG_NFI_CIS was analyzed into 1 assay endpoint. This assay endpoint, ATG_NFI_CIS, was analyzed with bidirectional fitting relative to DMSO as the negative control and baseline of activity. Using a type of inducible reporter, measures of mRNA for gain or loss-of-signal activity can be used to understand the reporter gene at the transcription factor-level as they relate to the gene NFIA. Furthermore, this assay endpoint can be referred to as a primary readout, because this assay has produced multiple assay endpoints where this one serves a reporter gene function. To generalize the intended target to other relatable targets, this assay endpoint is annotated to the dna binding intended target family, where the subfamily is nuclear factor I.
Human liver HepG2 cells are transiently transfected with multiple reporter transcription units (MRTUs) in 6-well plates using FuGene 6 reagent (Roche; 3 ml FuGene/1 mg DNA). The MRTU constructs are regulated by a cis-regulating element (promoter). […] A major difference between the CIS and TRANS system is that in CIS activities of endogenous TFs are measured, whereas the TRANS assay evaluates changes in activities of exogenous, chimeric NR-Gal4 proteins. […] At the end of 24 hour incubation, total RNA was isolated using TriZol reagent (Invitrogen). The isolated RNA is then reverse-transcribed using oligo(dT) primer and Mo-MLV reverse transcriptase (Invitrogen) with DNAse I (Ambion) treatment for 30 min. The one-tenth of the produced cDNA was amplified by PCR using Taq DNA polymerase (Invitrogen) and two reporter sequence-specific primers. The PCR products were fluorescently labeled by primer extension with 6-arboxyfluorescein (6-FAM) 5'-labeled reporter sequence-specific primer (2 min at 95 C, 20 s at 68 C and 10 min at 72 C) and these products were digested with 5U of HpaI (New England Biolabs) for 2h at 37 C. The fragments were purified using Qiaquick PCR columns (Qiagen), analyzed on an ABI 3130xL genetic analyzer (Applied Biosystems) with peak positions identified by using a set of X-rhodamine (ROX)-labeled MapMarker1000 molecular weight standards (BioVentures). The raw capillary electrophoresis data was processed using Attagraph software (Attagene).

outcome, inactive:
C[C@]12CC[C@H]3[C@@H](CCC4=CC(=O)CC[C@@]43C)[C@@H]1CC[C@@H]2C(=O)CO
CCCCCCOC(=O)CC
O=C1NC(=O)c2ccccc21
CC(=O)OCC=Cc1ccccc1
C/C=C(\C)C(=O)OCc1ccccc1
Nc1cc([N+](=O)[O-])ccc1Cl
CNC(=O)Oc1ccc2c(c1)[C@]1(C)CCN(C)[C@@H]1N2C
O=C[C@H](O)[C@H](O)[C@H](O)CO
NCCCCCCN
O=C(O)CCCCCCCCCCC(=O)O
C=C(C)C(=O)O
CCCCCCCCCCCCN
CC(C)[C@H]1CC[C@@H](C)CC1=O
CCCCCCCCCCCCN(CCCCCCCCCCCC)CCCCCCCCCCCC
c1ccc(CCCc2ccccn2)cc1
CC(=O)Nc1ccccc1O
CCC(O)CO (stereo not given)
O=[N+]([O-])c1ccc(C=Cc2ccc([N+](=O)[O-])cc2S(=O)(=O)O)c(S(=O)(=O)O)c1
CCOc1ccccc1OCC
O=c1[nH]nnc2ccccc12
COc1cc2ncnc(Nc3cccc(Cl)c3)c2cc1OC
CC(=O)OCCOC(C)=O
CC(CCO)CCc1ccccc1 (stereo not given)
CCCC/C=C\CCCCCCCCCC=O
Cc1ccccc1C=O
CC(C)C1CCC(O)CC1 (stereo not given)
CCC(=O)OCCC(C)CCC=C(C)C (stereo not given)
CC(C)(C#N)c1cc(Cn2cncn2)cc(C(C)(C)C#N)c1
CCCC[n+]1ccccc1
COC(=O)C1=C(C)NC(C)=C(C(=O)OCCN(C)Cc2ccccc2)C1c1cccc([N+](=O)[O-])c1 (stereo not given)
C=CC(=O)NCOCC(C)C
OCCOc1cccc(OCCO)c1
Nc1ccc(S(N)(=O)=O)cc1
CC1CCC2CC1C2(C)C (stereo not given)
C=C(C)C(=O)NCCCN(C)C
CC(CN1c2ccccc2Sc2ccccc21)N(C)C (stereo not given)
COC(=O)Cc1cccc2ccccc12
CC(C)=CCC[C@H](C)CC=O
CC1(C)[C@H]2CC[C@]1(C)[C@H](O)C2
Nc1ccc(S(=O)(=O)O)c(N)c1
